Laboratory results as given in the supplement of paper PMC6555819.

What was measured:
Experiment in all cases: PBM binding z-score (relative to random genomic background probes); higher = stronger binding; sequences stand for … in GC…GCGATTGACAGCGTAGAATGAAGG
[1] = system: FXR:RXRa (NR concentration 270 nM, RXRa partner concentration 90 nM)
In short: (§1)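 Ligand-free nuclear receptor dimers were applied to custom Agilent 4×180K protein-binding microarrays whose double-stranded probes carried direct-repeat seeds, single-nucleotide variants, half-site ablations and random human genomic background sequences in 34-nt variable regions. Incubation lasted 1 h. Binding z-scores were computed against the random background probes from regression-normalized fluorescence.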

[2] = system: LXRa:RXRa (NR concentration 270 nM, RXRa partner concentration 90 nM)
In short: as §1

[3] = system: LXRa homodimer (NR concentration 270 nM)
In short: as §1

[4] = system: LXRb:RXRa (NR concentration 270 nM, RXRa partner concentration 90 nM)
In short: as §1

[5] = system: LXRb homodimer (NR concentration 270 nM)
In short: as §1

[6] = system: PPARa:RXRa (NR concentration 270 nM, RXRa partner concentration 90 nM)
In short: as §1

[7] = system: PPARg:RXRa (NR concentration 180 nM, RXRa partner concentration 90 nM)
In short: as §1

[8] = system: PPARg:RXRa 270nM:90nM, anti-RXR (NR concentration 270 nM, RXRa partner concentration 90 nM)
In short: as §1

[9] = system: PPARg:RXRa 30nM:10nM, anti-RXR (NR concentration 30 nM, RXRa partner concentration 10 nM)
In short: as §1

[10] = system: PPARg:RXRa 90nM:30nM, anti-RXR (NR concentration 90 nM, RXRa partner concentration 30 nM)
In short: as §1

[11] = system: PPARg:RXRa DBDmut IVT, anti-RXR (DBD mutation: RXRa K156A/R161A, NR concentration 270 nM, RXRa partner concentration 90 nM)
In short: as §1

[12] = system: PPARg:RXRa IVT, anti-PPARg (NR concentration 270 nM, RXRa partner concentration 90 nM)
In short: as §1

[13] = system: PPARg DBDmut:RXRa IVT, anti-PPARg (DBD mutation: PPARg1 K132A/R137A, NR concentration 270 nM, RXRa partner concentration 90 nM)
In short: as §1

[14] = system: PPARg DBDmut IVT, anti-PPARg (DBD mutation: PPARg1 K132A/R137A, NR concentration 270 nM)
In short: as §1

[15] = system: PPARg homodimer (NR concentration 180 nM)
In short: as §1

[16] = system: PXR:RXRa (NR concentration 270 nM, RXRa partner concentration 90 nM)
In short: as §1

[17] = system: PXR homodimer (NR concentration 270 nM)
In short: as §1

[18] = system: RARa:RXR (NR concentration 270 nM, RXRa partner concentration 90 nM)
In short: as §1

[19] = system: RARa homodimer (NR concentration 270 nM)
In short: as §1

[20] = system: RARb:RXRa (NR concentration 270 nM, RXRa partner concentration 90 nM)
In short: as §1

Sequence	PBM binding z-score [1]	PBM binding z-score [2]	PBM binding z-score [3]	PBM binding z-score [4]	PBM binding z-score [5]	PBM binding z-score [6]	PBM binding z-score [7]	PBM binding z-score [8]	PBM binding z-score [9]	PBM binding z-score [10]	PBM binding z-score [11]	PBM binding z-score [12]	PBM binding z-score [13]	PBM binding z-score [14]	PBM binding z-score [15]	PBM binding z-score [16]	PBM binding z-score [17]	PBM binding z-score [18]	PBM binding z-score [19]	PBM binding z-score [20]
TTACGAAGGTGAGCTGAGGTCGTTGATCCAACTC	2.65	1.46	-0.333	0.8	-0.914	1.52	0.0154	0.637	-0.115	0.0816	0.758	1.28	-0.294	-0.134	0.215	5.29	0.95	1.56	-0.794	1.79
ATCGCTAGGTAAAGTTCAGTGAAAGATCGATAGA	0.349	1.22	0.609	0.692	-0.361	1.81	1.85	3.26	1.49	2.75	-0.192	0.414	-0.0288	-0.241	0.606	1.42	1.26	0.812	-0.216	2.37
ACTAGTTGGTCAGCTGAGGTTACACACAATTCGG	1.56	0.761	0.139	1.29	0.188	1.42	0.989	0.496	0.134	0.586	1.4	1.58	0.987	0.803	1.09	2.46	0.19	1.64	-0.138	1.73
AGAATGAGGTGAAGATCAGGGAAACAGAATACAT	0.903	0.457	-0.113	0.85	-0.114	2.91	2.33	2.21	0.859	1.5	4.13	4.03	1.46	0.73	0.633	0.242	0.183	0.786	0.494	1.32
TCTGCTAGGTCAACGATCGTCAGCTAATCTGCTA	2.97	2.19	-0.465	1.24	-0.245	3.11	2.49	3.26	1.96	2.76	4.39	4.24	-0.071	-0.625	0.478	0.836	-0.972	1.79	-1.13	3.96
CAAACTATGTCACCGGAAGGTCAAAGTCCGCATG	3.73	3.78	4.13	3.89	1.52	4.37	3.69	4.08	1.4	2.98	5.08	5.25	0.711	1.64	3.93	4.29	2.1	4.93	2.43	3.7
TCTCGGAGGACACGAAAGTCAGAGCTTTCCAGAG	0.434	-0.603	-0.708	-0.456	-1.24	0.0493	-0.000671	0.487	2.23	1.24	1.13	0.191	-0.706	-0.594	-0.882	-0.408	-0.694	-0.237	-0.903	1.28
CCTCTTAGTTGACCATAAGGGCAACCGAAGCTCG	0.875	0.419	0.345	0.647	0.541	0.868	0.219	0.342	-0.34	0.305	0.417	0.373	0.452	-0.136	1.43	0.861	0.453	1.04	0.928	1.7
TCTAGTTGGCCACGGAGGTCACACACGACGGGTA	2.71	2.79	1.39	3.2	0.0016	3.68	2.32	2.96	2.82	2.84	1.59	2.78	1.61	0.255	2.19	4.03	0.788	3.94	0.587	3.35
CGTCCAAGGTCAGCAGGTCTGTGAAAGCGACGTG	5.03	3.02	-0.272	2.06	-0.284	4.16	2.65	3.06	0.0215	1.57	2.57	2.56	0.914	-0.164	2.67	2.58	0.407	3.61	0.46	4.85
CGAACGAGGGCATGAGTTGATATCAAATGCCGAT	0.475	0.326	-0.371	0.156	-0.654	1.59	1.58	1.42	0.347	0.786	3.23	2.11	0.21	-0.287	0.26	0.636	-0.013	0.352	-0.464	2.01
ACTAGTTGGTCAGCTGAGGTCACGCACAATTCGG	3.89	3.8	2.33	3.79	0.387	4.12	2.12	3.28	0.707	2.16	1.52	3.03	0.779	-0.0173	2.43	5.57	1.08	4.84	0.816	4.04
ATATGTAGGTTAGCTGGGGTCACTCAGACTAGGC	4.47	5.35	1.4	4.08	1.05	5.03	5.15	5.18	2.81	4.46	6.74	6.02	1.28	0.639	2.37	5.85	2.05	5.16	0.798	3.22
TCATATAGATAAAGGTGAAAGTCGAACGATATGA	0.837	1.1	0.162	1.26	0.134	2.57	2.33	3.51	4.36	4.09	2.13	1.9	1.06	1.29	1.18	0.893	-0.0494	1.43	0.832	1.61
TGAATGAGTTTAAAGATCAGGGAACGTGGCGTCG	-0.0413	0.111	-0.578	-0.0738	0.209	0.791	0.824	1.77	1.35	1.46	-0.728	-0.0345	0.667	-0.281	0.122	0.802	0.782	0.485	0.41	0.682
AACGAAAGGTCGTGAGGTGAGTATACAGAAAGGC	5.67	4.36	0.174	3.32	-0.0859	5.07	4.41	4.6	1.54	3.21	0.775	2.28	0.36	0.0984	1.96	3.37	0.132	4.22	0.704	4.04
TAGCCTAGGTCATGAGCCAGTATACCACGCGAAC	4.38	3.4	0.262	2.43	0.0464	3.93	3.35	2.98	0.892	2.05	1.81	3.11	-0.211	0.0511	1.45	1.61	-0.537	2.64	0.534	3.58
TCATATAGGTAAATGCTAGGTGCAAGTCCGATCT	0.626	0.526	0.11	0.195	0.0143	1.05	0.562	2.08	3.84	2.96	3.77	1.96	1.24	0.918	0.912	0.511	0.449	0.897	0.586	0.263
ATCGAAAGGTCGAGATGAGTATAGAGAAAGGGAA	3.74	3.2	0.146	2.54	0.748	4.2	2.56	2.97	0.989	2	-0.278	1.33	1.47	1.2	1.05	2.02	0.117	2.52	0.436	3.66
CCTAGTTGGTCAAGGTCACAGACGCTATAGGTAC	4.56	3.92	1.56	3.6	0.603	4.38	3.54	3.88	1.54	2.79	2.26	3.92	0.729	0.0985	3.27	4.21	2.19	4.66	2.61	4.28
TCATATAGGTAACTGCTAGGTGAAAGTCCGATCT	1.07	1.19	0.0877	0.852	-0.244	1.75	1.11	2.52	3.76	3.29	4.55	3.78	1.12	0.94	1.15	0.43	0.184	0.789	0.623	0.705
ATATGTAGGTTCAGGGTCATTCAGGTTGGTTCGC	4.82	4.56	2.81	4.44	1.46	5.2	7.3	7.14	6	7.46	3.41	4.69	1.38	1.25	3.72	5.44	5.1	5.15	2.39	3.41
GCTGCTAGGTCAGGTTCGTCAGCTAACGGGTACG	1.58	0.945	-0.287	0.33	-0.46	1.6	0.685	1.21	-0.222	0.283	3.23	2.23	-0.735	-0.897	0.459	0.538	-0.243	0.887	-0.894	3.17
TATACAGGGTCAAAGCCCAGAGTACGAATGTCGA	7.38	5.88	2.47	4.7	2.15	5.93	6.29	5.96	2.69	4.51	2.27	4.44	3.06	1.86	2.91	3.69	0.241	4.55	0.678	4.28
TAGCCTAGGTCACGCGGGCCAGTATAGTGTCGGC	5.13	3.81	0.104	2.03	-0.215	4.31	4.11	4.02	0.903	3.02	2.95	4.27	-0.0213	0.00762	1.6	1.84	-0.691	3.32	-0.183	4.33
CCTTACGGGTCACTGACAGGTGATAGCATTTGGA	6.8	5.19	0.411	4.32	-0.315	5.68	4.86	4.97	1.83	4	3.73	3.99	0.64	-0.737	2.47	4.3	0.473	5.06	0.945	4.15
CAAACTAGGTCAAAGGTCAAATTCGAGCCAACCA	8.57	7.2	6.34	7.43	4	7.66	14.1	11.5	12.7	14	8.73	9.36	7.2	6.6	8.4	7.16	1.57	8.86	3.32	5.62
TCTGCTAGGTCAGTTGGTCTGCTAACGAGCTGCC	0.643	0.261	-0.897	-0.119	0.334	0.9	-0.466	1.02	0.751	1.14	2.62	2.53	0.337	-0.177	-0.432	-0.155	-1.02	0.136	-1.16	3.25
CCGACTGGCGCATAAGGTTACCATAAGCCAGCCC	0.387	1.91	-0.184	0.848	-0.921	0.659	0.557	0.0532	-0.553	-0.235	-0.22	-0.617	-0.674	-0.756	0.0825	0.285	-0.103	0.776	0.248	0.721
